In PubChem BioAssay (Tox21):
Results filed as inconclusive are left out. A call without a number means that no potency is given here. Activity calls are given as the source filed them. The call rests on the fitted dose curve; in most records, active means well fitted curve in the direction sought with a large enough effect in the repeat runs; inconclusive means weak or mixed curves; inactive means no such curve, though single readings can be large; an effect the other way counts as inactive or inconclusive.

Test: Caspase-3/7 induction in CHO-K1 cells by small molecules, qHTS assay (AID 1346980); further: nearly all actives have a fitted effect of over 15% in size
Details: CHO-K1 caspase-3/7 induction, Caspase-Glo luminescence, 17 h; series mostly up to 92.4 µM
Summary of the method: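 Wild-type CHO-K1 cells exposed to compounds for 17hr at 37 C, 5% CO2. Caspase-3/7 activity then measured by Caspase-Glo 3/7 luminescence after 30min at room temperature.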
In the case of `CCCCCCCCC(CO)CCCCCC` (stereo unspecified), the Potency is reported as “inactive”.
With `CC(=O)N(CC(=O)N(C)C)c1ccccc1` the Potency was “inactive”.
For `Cc1cccc(OCCOc2cccc(C)c2)c1`, the Potency was “inactive”.
With `CC(C)CCCCCCOC(=O)c1ccc(C(=O)OCCCCCCC(C)C)c(C(=O)OCCCCCCC(C)C)c1` the Potency was “inactive”.
With `C[Si](C)O[Si](C)(C)O[Si](C)(C)O[Si](C)C` the Potency was “inactive”.
For `Cn1sccc1=O`, the Potency was “inactive”.
For `CCCCCCCCCC(=O)OCC`, the Potency was “inactive”.
In the case of `C=C(C)C(=O)OCCN(C)C`, the Potency is reported as “inactive”.
With `O=C1c2cccc(O)c2C(=O)c2c(O)cc(CO)cc21` the Potency was “inactive”.
With `Cc1cccc(Oc2ccccc2)c1` the Potency was “inactive”.
With `CCOc1ccc(NC(=O)CC(C)=O)cc1` the Potency was “inactive”.
For `CC1=CCC(C(C)C)C=C1` (stereo unspecified), the Potency was “inactive”.
With `CC(CN)CCCN` (stereo unspecified) the Potency was “inactive”.
With `CC(C)(C)c1cc(CCC(=O)OCC(COC(=O)CCc2cc(C(C)(C)C)c(O)c(C(C)(C)C)c2)(COC(=O)CCc2cc(C(C)(C)C)c(O)c(C(C)(C)C)c2)COC(=O)CCc2cc(C(C)(C)C)c(O)c(C(C)(C)C)c2)cc(C(C)(C)C)c1O` the Potency was “inactive”.

Test: Caspase-3/7 induction in HepG2 cells by small molecules, qHTS cell viability counter screen (AID 1346981); further: nearly all actives have a fitted effect of over 30% in size; further: potency means the concentration at half of the fitted maximal effect
Details: CellTiter-Fluor fluorescence, 17 h; series mostly up to 92.4 µM
Summary of the method: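 The parent HepG2 line is plated at 2,000 cells per well and rested 5 hr before compound pinning from DMSO stocks. Following a 16-hr treatment at 37 C, a fluorogenic live-cell substrate (CellTiter-Fluor) reports viability after 1 hr.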
In the case of `CCCCCCCCCCCCCCC1CO1` (stereo unspecified), the Potency is reported as “inactive”.
For `CC(=O)O[C@@H]1C(=O)O[C@@H]2[C@H]1OC(=O)[C@@H]2OC(C)=O`, the Potency was “inactive”.
For `CC(C)(Oc1ccc(Cl)cc1)C(=O)OCCCOC(=O)C(C)(C)Oc1ccc(Cl)cc1`, the Potency was “inactive”.
With `CCCCC(CC)(CO)CO` the Potency was “inactive”.
In the case of `N#CCc1cccc(C(F)(F)F)c1`, the Potency is reported as “inactive”.
In the case of `CC(C)(C)c1ccc(S)cc1`, the Potency is reported as “inactive”.
With `O=C(O)c1cn(C2CC2)c2cc(Cl)c(F)cc2c1=O` the Potency was “inactive”.
For `Nc1nc(CC(=O)O)cs1`, the Potency was “inactive”.
In the case of `CC[C@@H]1C[C@H](N(Cc2cc(C(F)(F)F)cc(C(F)(F)F)c2)C(C)=O)c2cc(C(F)(F)F)ccc2N1C(=O)OC(C)C`, the Potency is reported as “inactive”.
In the case of `CC(=O)/C=C/C1C(C)=CCCC1(C)C` (stereo unspecified), the Potency is reported as “inactive”.
For `CC(C)c1cccc(C(C)C)c1NC(=O)NS(=O)(=O)c1cc(C(C)(C)O)co1`, the Potency was “inactive”.
For `C1CCC2OC2C1` (stereo unspecified), the Potency was “inactive”.
With `CC(C)CCCC(C)CCO` (stereo unspecified) the Potency was “inactive”.
With `O=[N+]([O-])c1cccc(Cl)c1Cl` the Potency was “inactive”.
For `CCCCCCCCN(C)C`, the Potency was “inactive”.
With `O=C(C(=O)c1ccc(Br)cc1)c1ccc(Br)cc1` the activity change, negative = cytotoxicity was 2.21% [at 19 µM] (inactive).
With `CC(C)CC=O` the Potency was “inactive”.
With `COc1ccc(OC)c(OC)c1` the Potency was “inactive”.
For `CC(=O)OCCc1ccccc1`, the Potency was “inactive”.
In the case of `C=CCCCCCC`, the Potency is reported as “inactive”.
For `COc1ccc(C(C)=O)cc1`, the Potency was “inactive”.
For `O=C(/C=C/c1ccc(O)c(O)c1)O[C@@H]1C[C@](O)(C(=O)O)C[C@@H](O)[C@H]1O`, the Potency was “inactive”.
For `COC(Cc1ccccc1)OC`, the Potency was “inactive”.
In the case of `O=C(Cl)c1c(Cl)cccc1Cl`, the Potency is reported as “inactive”.
In the case of `CCc1nn(C2CCCCC2)c2cc(C3(C#N)CCC(C(=O)O)CC3)ccc12` (stereo unspecified), the Potency is reported as 15.4 µM (active).
For `CCCCCCCCC(CO)CCCCCC` (stereo unspecified), the Potency was “inactive”.
With `CC(=O)N(CC(=O)N(C)C)c1ccccc1` the Potency was “inactive”.
With `Cc1cccc(OCCOc2cccc(C)c2)c1` the Potency was “inactive”.
In the case of `CC(C)CCCCCCOC(=O)c1ccc(C(=O)OCCCCCCC(C)C)c(C(=O)OCCCCCCC(C)C)c1`, the Potency is reported as “inactive”.
For `C[Si](C)O[Si](C)(C)O[Si](C)(C)O[Si](C)C`, the Potency was “inactive”.
For `Cn1sccc1=O`, the Potency was “inactive”.
With `CCCCCCCCCC(=O)OCC` the Potency was “inactive”.
